Experiment [1] can be described thus: Cell Viability - BJ (AID 421; calls by dose curve;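 further: potency means the concentration at half of the fitted maximal effect; cells exposed to compound for 40 hours at 37 °C before readout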). Particulars: BJ fibroblast viability, qHTS. In a few lines:
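Quantitative HTS: ATP depletion in BJ cells after 40 hr compound exposure in complete culture medium, detected with CellTiter-Glo; AC50 from standard Hill fits.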

A short description of experiment [2]: Cell Viability - Jurkat (AID 426;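 active means dose-dependent loss of cell ATP signal giving a full or clear fitted curve, ranked by lower potency value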; further: potency means the concentration at half of the fitted maximal effect). The settings on record: qHTS. In outline:
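qHTS, 1536-well; Jurkat E6-1, 5000 cells/well, complete medium; cpd 40 hr, 37 °C; CellTiter-Glo 20 min RT; luminescence. AC50 by Hill fit.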
(qHTS replaces the single test concentration by a dilution series.)

Experiment [3] can be described thus: Cell Viability - Hek293 (AID 427;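 active means compounds whose dose-response curve shows a full or clear partial loss of cell viability, called from curve shape rather than a numeric limit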;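 further: potency means the concentration at half of the fitted maximal effect; cells exposed to compound for 40 hours at 37 °C before reading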). Particulars: qHTS. In outline:
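AC50 values derive from Hill-modelled concentration-response of ATP-based luminescence, normalized between DMSO-only and 100 uM tamoxifen controls. Cells were exposed in complete culture medium for 40 hr at 37 °C before detection.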

Experiment [4] is described as follows: Cell Viability - SK-N-SH (AID 435; calls by dose curve;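 further: potency means the concentration at half of the fitted maximal effect; compound exposure lasted 40 h at 37 °C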). Particulars: SK-N-SH neuroblastoma cell viability qHTS. In a few lines: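 SK-N-SH neuroblastoma cells (1500/well) treated 40 h at 37 °C in complete medium; viability read as cellular ATP by CellTiter-Glo luminescence. Normalized to DMSO and 100 uM tamoxifen; AC50 from Hill fits of qHTS concentration-response.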
The target in experiment [5] is Mitogen-activated protein kinase 10 (Mus musculus) (UniProt Q61831). Briefly: JNK3 AlphaScreen Assay (AID 530; active means well fitted curve in either direction with a large enough effect, not every such curve was filed as active;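 further: kinase came from lysate of stimulated human HepG2 cells; signal reports phosphorylation of biotinylated GST-cJun 1-79 at Ser73 with 10 µM ATP; on the % scale 0 is the no-effect control and ±100 the full control effect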). In a few lines:
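Inhibitors reduce antibody binding to phosphorylated biotin-cJun, lowering AlphaScreen luminescence. Lysates from HepG2 cells pre-activated by IL-1beta plus TNF-alpha supplied JNK3; compounds were titrated.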
For orientation: In Alpha technology, singlet oxygen from a donor bead excites a nearby acceptor bead.

The nature of experiment [6]: Cell Viability - N2a (AID 540). Further: potency means the concentration at half of the fitted maximal effect; nearly all actives have a fitted effect of over 45% in size. Particulars: N2a mouse neuroblastoma cell viability; activity change, negative = cytotoxicity: at 92.2 µM (top of the series). In a few lines: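 Luminescent ATP signal (CellTiter-Glo, 20 min at room temperature) served as the viability read-out after N2a cells were treated with compounds for 40 hours at 37 °C. Concentration-response data were fitted to the Hill equation for AC50.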

A short description of experiment [7]: Cell Viability - H-4-II-E (AID 543). Further: potency means the concentration at half of the fitted maximal effect; nearly all actives have a fitted effect of over 35% in size. In a few lines: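 Luminescent ATP signal (CellTiter-Glo) served as the viability read-out, with cytotoxicity seen as a concentration-dependent ATP drop. Cells were treated for 40 hours in complete medium. AC50 values derive from Hill-equation modelling.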
A short description of experiment [8]: Cell Viability - SH-SY5Y (AID 544). Further: potency means the concentration at half of the fitted maximal effect; nearly all actives have a fitted effect of over 55% in size. The settings on record: SH-SY5Y neuroblastoma cell viability; viability change, negative = cytotoxic: at 92.2 µM (top of the series). In a few lines: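 Luminescent ATP read-out (CellTiter-Glo) measures loss of viable SH-SY5Y neuroblastoma cells after 40 hr compound exposure at 37 °C. AC50 values derive from standard Hill modelling of qHTS concentration-response data.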

Experiment [9] is described as follows: Cell Viability - Renal Proximal Tubule (AID 545). Further: potency means the concentration at half of the fitted maximal effect; nearly all actives have a fitted effect of over 40% in size. Particulars: renal proximal tubule cells viability, primary cells of rat origin; activity change, negative = cytotoxicity: at 91.7 µM (top of the series). In outline:
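Rat renal proximal tubule primary cells, 1000/well, exposed to compounds for 40 hr at 37 °C in complete medium; cellular ATP read by CellTiter-Glo luminescence. AC50 from concentration-response fitted with standard Hill equation.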

Experiment [10] can be described thus: Cellular Toxicity (caspase-3) HepG2 (AID 654). Further: potency means the concentration at half of the fitted maximal effect. In outline: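 Cells plated 5 hr at 37 °C, compound added, incubated 16 hr at 37 °C. Caspase-Glo 3/7 reagent followed, 20 min at room temperature, then luminescence read. Activation scored as signal increase; AC50 from Hill fit.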
The nature of experiment [11]: Cellular Toxicity (caspase-3) Hek293 (AID 664).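 Further: cells exposed to compound for 16 h at 37 °C before readout.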 Particulars: HEK293 caspase-3 activation, DMSO = 0%, 100 µM tamoxifen = 100%; at 92.2 µM (top of the series). In outline: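 Cells plated, 5 hr at 37 °C; compounds added; 16 hr at 37 °C; Caspase-Glo 3/7 reagent, 20 min RT; luminescence read. Activation expressed relative to DMSO and 100 uM tamoxifen, AC50 by Hill model.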

Experiment [12] is described as follows: Cellular Toxicity (caspase-3) N2a (AID 665).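 Further: compound exposure lasted 16 h at 37 °C before readout.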 Particulars: Potency: caspase-3 activation. In outline:
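N2a cells, 1500/well, 5 h settle at 37 °C; cpd 16 h, 37 °C; Caspase-Glo 3/7, 1 h RT; luminescence. Norm: DMSO = 0, 10 uM staurosporine = 100%. AC50, Hill fit.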

The target of experiment [13] is Cytochrome P450 3A4 (Homo sapiens) (UniProt P08684). Briefly: qHTS Assay for Activators of Cytochrome P450 3A4 (AID 885). Further: nearly all actives have a fitted effect of over 65% in size. In outline:
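Quantitative HTS format: compounds preincubated with 20nM human CYP3A4 and Luciferin-PPXE substrate at KM, reaction started by NADPH regeneration, stopped after 60 min, luciferase luminescence read 20 min later.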

For experiment [14], the target named is Peroxisome proliferator-activated receptor alpha (Homo sapiens) (UniProt Q07869). Briefly: qHTS assay for small molecule agonists of the peroxisome proliferator-activated receptor alpha (PPARalpha) signaling pathway (AID 651778). Further: potency means the concentration at half of the fitted maximal effect. Particulars: PathHunter PPARalpha complementation, chemiluminescence, 6 h; max response: hits give high values. In a few lines: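 Cells plated at 2,000/well and held overnight at 37 C, 5% CO2, then compound added by pin tool for 6 hr; after PathHunter detection reagent and 60 min at room temperature, chemiluminescence from enzyme complementation was read.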
Sequence of Peroxisome proliferator-activated receptor alpha (Homo sapiens) (Q07869 whole entry, looked up): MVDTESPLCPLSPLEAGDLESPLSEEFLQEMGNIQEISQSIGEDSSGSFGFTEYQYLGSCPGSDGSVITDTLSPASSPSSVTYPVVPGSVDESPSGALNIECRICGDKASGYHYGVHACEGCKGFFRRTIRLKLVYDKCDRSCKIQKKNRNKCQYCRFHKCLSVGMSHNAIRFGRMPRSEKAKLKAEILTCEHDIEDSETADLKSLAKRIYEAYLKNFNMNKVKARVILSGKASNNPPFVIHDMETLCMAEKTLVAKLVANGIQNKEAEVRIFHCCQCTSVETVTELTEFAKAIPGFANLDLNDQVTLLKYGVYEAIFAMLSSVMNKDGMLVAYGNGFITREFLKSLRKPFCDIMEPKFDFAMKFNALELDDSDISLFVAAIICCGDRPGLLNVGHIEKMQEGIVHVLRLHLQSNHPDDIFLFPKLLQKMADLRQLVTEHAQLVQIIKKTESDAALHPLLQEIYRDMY

Experiment [15] deals with Cytochrome P450 1A2 (Homo sapiens) (UniProt P05177). Briefly: p450-cyp1a2 (AID 410; calls by dose curve; further: potency means the concentration at half of the fitted maximal effect). In a few lines:
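Luminescent readout of luciferin formed from Luciferin-ME by human CYP1A2; data normalized against complete inhibition by 57 uM furafylline. Enzyme 20nM, substrate 100uM at Km, 100mM KPO4 buffer, 60 min reaction at room temperature.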

Experiment [16] has as its target Cytochrome P450 2C19 (Homo sapiens) (UniProt P33261). Nature of the experiment: qHTS Assay for Inhibitors and Substrates of Cytochrome P450 2C19 (AID 899). Further: potency means the concentration at half of the fitted maximal effect; nearly all actives have a fitted effect of over 60% in size. In outline: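 NADPH-dependent conversion of Luciferin-H EGE (10uM, at KM) by 5nM enzyme in 50mM KPO4, 60 min at 37C following 10 min compound preincubation. Stopped with luciferin detection buffer; luminescence read after 20 min.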

The target in experiment [17] is 3',5'-cyclic-AMP phosphodiesterase 4B (Homo sapiens) (UniProt Q07343). Nature of the experiment: qHTS Assay for Inhibitors of PDE-IV (AID 607; active means well fitted activation curve with a large enough effect in the main read-out, with a control signal flat, not every such curve was filed as active; further: % of control where 0% means no effect). In a few lines:
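Live HEK293 cells with a modified cyclic nucleotide-gated (CNG) channel report intracellular cAMP via membrane-potential dye fluorescence (ex 535/em 590 nm). Endogenous PDE-IV was targeted. Compounds were tested at up to 22.9 uM final; RO 20-1724 100 uM served as control.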

For experiment [18], the target named is Cytochrome P450 2D6 (Homo sapiens) (UniProt P10635). Briefly: qHTS Assay for Inhibitors and Substrates of Cytochrome P450 2D6 (AID 891). Further: potency means the concentration at half of the fitted maximal effect; nearly all actives have a fitted effect of over 60% in size. In a few lines: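 Human CYP2D6 (5 nM) with 30 uM Luciferin-ME EGE (at Km) in 100 mM KPO4, compound preincubated 10 min, then NADPH regeneration system for 60 min at room temperature. Luciferin read by luminescence; normalized to 1.43 uM quinidine.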
Sequence of Cytochrome P450 2D6 (Homo sapiens) (P10635 whole entry, looked up): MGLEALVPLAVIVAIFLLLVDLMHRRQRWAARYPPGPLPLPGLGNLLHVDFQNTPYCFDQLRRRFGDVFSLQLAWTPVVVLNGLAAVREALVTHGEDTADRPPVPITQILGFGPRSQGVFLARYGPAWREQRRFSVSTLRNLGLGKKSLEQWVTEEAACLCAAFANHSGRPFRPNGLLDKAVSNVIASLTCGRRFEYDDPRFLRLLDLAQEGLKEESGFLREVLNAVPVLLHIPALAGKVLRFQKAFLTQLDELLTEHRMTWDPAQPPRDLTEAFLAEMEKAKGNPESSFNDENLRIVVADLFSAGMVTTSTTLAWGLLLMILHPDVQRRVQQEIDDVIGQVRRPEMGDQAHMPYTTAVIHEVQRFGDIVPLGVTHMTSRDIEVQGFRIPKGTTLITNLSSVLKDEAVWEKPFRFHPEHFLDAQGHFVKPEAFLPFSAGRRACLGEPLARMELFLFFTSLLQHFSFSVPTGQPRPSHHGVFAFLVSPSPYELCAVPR

The target of experiment [19] is Cytochrome P450 2C9 (Homo sapiens) (UniProt P11712). Nature of the experiment: qHTS Assay for Inhibitors and Substrates of Cytochrome P450 2C9 (AID 883). Further: potency means the concentration at half of the fitted maximal effect; nearly all actives have a fitted effect of over 60% in size. In outline: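 A luminogenic readout tracked human CYP2C9 (10nM) converting deoxyluciferin (100uM, at KM) in 25mM KPO4 during 60 min at 37C with regenerated NADPH. Values normalized to 57uM sulphaphenazole as complete inhibition.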
Sequence of Cytochrome P450 2C9 (Homo sapiens) (P11712 whole entry, looked up): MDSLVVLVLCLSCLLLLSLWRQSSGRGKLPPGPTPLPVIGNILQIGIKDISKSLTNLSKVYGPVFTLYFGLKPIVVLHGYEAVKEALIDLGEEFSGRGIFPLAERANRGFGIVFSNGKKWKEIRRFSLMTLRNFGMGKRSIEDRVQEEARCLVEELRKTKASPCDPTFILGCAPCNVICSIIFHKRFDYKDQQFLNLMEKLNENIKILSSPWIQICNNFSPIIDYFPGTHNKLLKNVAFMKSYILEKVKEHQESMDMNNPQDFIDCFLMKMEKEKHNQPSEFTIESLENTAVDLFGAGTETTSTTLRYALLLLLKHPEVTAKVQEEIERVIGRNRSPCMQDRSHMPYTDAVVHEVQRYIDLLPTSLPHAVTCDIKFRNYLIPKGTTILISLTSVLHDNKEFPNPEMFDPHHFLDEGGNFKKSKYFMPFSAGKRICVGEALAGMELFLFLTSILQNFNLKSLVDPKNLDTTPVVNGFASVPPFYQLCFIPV

The target in experiment [20] is Cytochrome P450 3A4 (Homo sapiens) (UniProt P08684). Briefly: qHTS Assay for Inhibitors and Substrates of Cytochrome P450 3A4 (AID 884). Further: potency means the concentration at half of the fitted maximal effect; nearly all actives have a fitted effect of over 50% in size. In outline: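 20 nM human CYP3A4 with 25 uM Luciferin-PPXE (at KM) in 200 mM KPO4, preincubated 10 min with compound; NADPH regeneration started a 60 min RT reaction. Luciferin detected by luminescence, normalized to 57 uM ketoconazole as full inhibition.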
Sequence of Cytochrome P450 3A4 (Homo sapiens) (P08684 whole entry, looked up): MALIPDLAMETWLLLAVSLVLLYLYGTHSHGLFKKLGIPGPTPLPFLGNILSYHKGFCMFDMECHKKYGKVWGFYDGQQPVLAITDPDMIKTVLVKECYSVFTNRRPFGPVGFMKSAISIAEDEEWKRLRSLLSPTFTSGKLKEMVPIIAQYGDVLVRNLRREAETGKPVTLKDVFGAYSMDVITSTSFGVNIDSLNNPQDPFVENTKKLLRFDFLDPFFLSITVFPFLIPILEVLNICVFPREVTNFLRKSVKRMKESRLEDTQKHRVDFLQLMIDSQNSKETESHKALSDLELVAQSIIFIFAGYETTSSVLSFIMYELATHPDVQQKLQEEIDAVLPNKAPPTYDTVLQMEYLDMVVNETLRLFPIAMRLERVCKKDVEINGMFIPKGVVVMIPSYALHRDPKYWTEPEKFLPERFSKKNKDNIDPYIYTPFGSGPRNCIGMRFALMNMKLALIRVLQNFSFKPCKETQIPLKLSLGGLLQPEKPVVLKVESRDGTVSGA

Several values for one entry are separate records, joined by “and”; a condition that tells them apart may be missing. Equal entries are not always repeated. Values without a mark were called inactive. Inconclusive results are not listed. Activity calls are given as the source filed them. Unless noted, the call rests on the fitted dose curve; in most records, active means well fitted curve in the direction sought with a large enough effect; inconclusive means small, poorly fitted or top-dose-only effect, or another doubt; inactive means no such curve, though single readings can be large; an effect the other way counts as inactive or inconclusive.

Sequence of Cytochrome P450 1A2 (Homo sapiens) (P05177 whole entry, looked up): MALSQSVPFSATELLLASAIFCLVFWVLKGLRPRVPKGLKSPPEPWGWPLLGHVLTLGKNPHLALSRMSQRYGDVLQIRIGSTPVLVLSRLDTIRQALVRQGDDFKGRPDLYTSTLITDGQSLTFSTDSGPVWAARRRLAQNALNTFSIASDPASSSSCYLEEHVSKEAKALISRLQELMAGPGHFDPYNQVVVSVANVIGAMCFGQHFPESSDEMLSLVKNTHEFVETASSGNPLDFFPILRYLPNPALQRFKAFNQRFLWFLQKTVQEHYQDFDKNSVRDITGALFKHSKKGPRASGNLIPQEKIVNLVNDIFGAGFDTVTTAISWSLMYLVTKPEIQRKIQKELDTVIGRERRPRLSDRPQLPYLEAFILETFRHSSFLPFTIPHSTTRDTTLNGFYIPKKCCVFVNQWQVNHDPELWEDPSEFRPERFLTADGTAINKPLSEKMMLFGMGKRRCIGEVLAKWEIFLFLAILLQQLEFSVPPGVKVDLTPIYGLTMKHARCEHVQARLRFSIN
Sequence of 3',5'-cyclic-AMP phosphodiesterase 4B (Homo sapiens) (Q07343 whole entry, looked up): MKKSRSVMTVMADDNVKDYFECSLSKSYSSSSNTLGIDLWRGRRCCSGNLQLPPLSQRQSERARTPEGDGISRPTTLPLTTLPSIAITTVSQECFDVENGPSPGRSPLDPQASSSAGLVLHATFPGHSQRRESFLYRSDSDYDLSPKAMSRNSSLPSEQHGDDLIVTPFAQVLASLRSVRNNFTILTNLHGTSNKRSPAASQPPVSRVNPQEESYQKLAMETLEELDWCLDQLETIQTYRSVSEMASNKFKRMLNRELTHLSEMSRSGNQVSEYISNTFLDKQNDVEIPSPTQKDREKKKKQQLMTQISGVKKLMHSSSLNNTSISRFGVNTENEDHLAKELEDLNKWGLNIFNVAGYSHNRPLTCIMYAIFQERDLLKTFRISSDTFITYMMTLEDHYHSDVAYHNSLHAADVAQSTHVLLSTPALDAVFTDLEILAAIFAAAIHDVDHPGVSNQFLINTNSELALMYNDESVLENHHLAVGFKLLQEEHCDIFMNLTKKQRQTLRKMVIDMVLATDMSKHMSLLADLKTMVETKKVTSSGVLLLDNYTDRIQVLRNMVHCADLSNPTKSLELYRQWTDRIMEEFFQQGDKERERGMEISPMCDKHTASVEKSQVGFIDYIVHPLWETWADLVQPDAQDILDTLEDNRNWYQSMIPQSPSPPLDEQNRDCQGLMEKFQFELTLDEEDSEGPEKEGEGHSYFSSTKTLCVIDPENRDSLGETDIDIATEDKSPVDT
Sequence of Cytochrome P450 2C19 (Homo sapiens) (P33261 whole entry, looked up): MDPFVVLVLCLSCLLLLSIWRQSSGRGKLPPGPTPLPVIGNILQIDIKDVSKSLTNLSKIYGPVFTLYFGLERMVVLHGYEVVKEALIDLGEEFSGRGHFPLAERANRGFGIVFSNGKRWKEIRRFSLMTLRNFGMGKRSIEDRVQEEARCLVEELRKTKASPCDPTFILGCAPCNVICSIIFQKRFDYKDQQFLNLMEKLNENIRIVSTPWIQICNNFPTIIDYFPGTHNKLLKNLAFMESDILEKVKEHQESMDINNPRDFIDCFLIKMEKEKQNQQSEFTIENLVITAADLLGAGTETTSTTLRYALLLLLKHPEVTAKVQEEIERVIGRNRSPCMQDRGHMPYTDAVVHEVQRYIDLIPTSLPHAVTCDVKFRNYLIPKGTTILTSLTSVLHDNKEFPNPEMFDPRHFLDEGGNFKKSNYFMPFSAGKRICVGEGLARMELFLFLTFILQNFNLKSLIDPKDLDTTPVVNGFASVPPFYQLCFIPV

Consider `Cc1cc(O)c(C(C)(C)C)cc1Sc1cc(C(C)(C)C)c(O)cc1C`, for which the Potency was 43.8 µM (active) in experiment [1]; 16.3 µM (active) in experiment [2]; 33.7 µM (active) in experiment [3]; 23 µM (active) in experiment [4]; 12.6 µM (active) in [6]; 25.1 µM (active) in experiment [7]. Besides, the Potency in experiment [8] is 31.6 µM (active); in experiment [9] it was 25.1 µM (active); in [10], 63.1 µM (active); in [14], 11.2 µM (active) and 4.47 µM (active). Besides, the Potency result in [5], in experiment [12] and in experiment [13] was “inactive” in each case. For the same compound, the caspase-3 activation in experiment [11] is 230% (active).
On to `CCc1c2c(nc3c(C(C)C)cccc13)-c1cccc(=O)n1C2`, for which the Potency in experiment [15] is 0.398 µM (active). The Potency result in experiment [13] was “inactive”.
As to `CCC/C=C(\CCC)C(NS(=O)(=O)c1ccc(-c2ccccc2)cc1)c1ccc(C(=O)OC)cc1` (centres undefined), the Potency in experiment [15] was 6.31 µM (active); in experiment [16] it was 1.26 µM (active).
As to `CCC/C=C(\CCC)C(NC(=O)c1ccc(C(F)(F)F)cc1)c1ccccc1` (centres undefined), the values for the Potency in experiment [15] and in experiment [18] were 25.1 µM (active) and 7.94 µM (active), respectively. For the same compound, the Potency result in experiment [17] and in experiment [13] was “inactive” in each case.
As for `CCC/C=C(\CCC)C(NC(=O)C(C)(C)C)c1ccc(C(=O)OC)cc1` (centres undefined), the Potency result in experiment [15] and in experiment [13] was “inactive” throughout.
`COC(=O)[C@@]1(Cc2ccccc2)[C@H]2c3cc(C(=O)N4CCCC4)n(Cc4ccccn4)c3C[C@H]2CN1C(=O)c1ccccc1`: the Potency result in [15], in [17] and in experiment [13] was “inactive” throughout. The Potency was 0.199 µM (active) in [19] and 2 µM (active) in experiment [20].
For the compound `COC(=O)[C@@]1(Cc2ccccc2)[C@@H]2C(=CC(=O)[C@H]2CC(=O)C(=O)N(C)C)CN1C(=O)c1ccccc1`, the Potency entry in experiment [15] and in experiment [13] was “inactive” each time. The Potency in [20] was 7.94 µM (active).
As to `CC(C)c1cccc2nc3c(c([Si](C)(C)C(C)(C)C)c12)Cn1c-3cccc1=O`, in experiment [15], the Potency was 25.1 µM (active). The Potency entry in experiment [5] and in [13] was “inactive” in each case.
As for `CC(C)c1cccc2c([Si](C)(C)C)c3c(nc12)-c1cccc(=O)n1C3`, the Potency is 15.8 µM (active) in experiment [15] and 2 µM (active) in [19]. Moreover, in experiment [13], the Potency entry was “inactive”.
For `CCC/C=C(\CCC)C(NS(=O)(=O)c1cccs1)c1ccc(C(=O)OC)cc1` (centres undefined), the Potency is 12.6 µM (active) in experiment [15]; 2 µM (active) in [19]; 3.16 µM (active) in [20]; 6.31 µM (active) in [18]; 0.794 µM (active) in experiment [16]. Also, the Potency entry in [17] and in experiment [13] was “inactive” throughout.
With `CCCC[C@@H]1C[C@H]1C(NC(=O)c1cccs1)c1ccc(Cl)cc1` (some centres undefined), the Potency in [15] was 1 µM (active); in [20] it was 5.01 µM (active); in [16], 0.0794 µM (active). Besides, the Potency result in [17] and in [13] was “inactive” each time.
As to `CCCC/C=C/C(NC(=O)Oc1cccc(C(F)(F)F)c1)c1ccccc1` (centres undefined), the Potency was 2.51 µM (active) in experiment [15] and 3.16 µM (active) in [16]. The Potency entry in [17] and in [13] was “inactive” each time.
As for `COC(=O)[C@@]1(Cc2ccccc2)[C@H]2c3cc(C(=O)N4CCCC4)n(CC4CC4)c3C[C@H]2CN1C(=O)c1ccccc1`, the Potency result in experiment [15], in experiment [17] and in experiment [13] was “inactive” throughout. For the same compound, the Potency in [20] and in [16] was 3.16 µM (active) each time.
